The values that follow come from PubChem BioAssay.

The structures appear in SMILES notation. Activity calls are given as the source filed them.

Sequence of NADPH oxidase 2 (Homo sapiens) (P04839 whole entry, looked up): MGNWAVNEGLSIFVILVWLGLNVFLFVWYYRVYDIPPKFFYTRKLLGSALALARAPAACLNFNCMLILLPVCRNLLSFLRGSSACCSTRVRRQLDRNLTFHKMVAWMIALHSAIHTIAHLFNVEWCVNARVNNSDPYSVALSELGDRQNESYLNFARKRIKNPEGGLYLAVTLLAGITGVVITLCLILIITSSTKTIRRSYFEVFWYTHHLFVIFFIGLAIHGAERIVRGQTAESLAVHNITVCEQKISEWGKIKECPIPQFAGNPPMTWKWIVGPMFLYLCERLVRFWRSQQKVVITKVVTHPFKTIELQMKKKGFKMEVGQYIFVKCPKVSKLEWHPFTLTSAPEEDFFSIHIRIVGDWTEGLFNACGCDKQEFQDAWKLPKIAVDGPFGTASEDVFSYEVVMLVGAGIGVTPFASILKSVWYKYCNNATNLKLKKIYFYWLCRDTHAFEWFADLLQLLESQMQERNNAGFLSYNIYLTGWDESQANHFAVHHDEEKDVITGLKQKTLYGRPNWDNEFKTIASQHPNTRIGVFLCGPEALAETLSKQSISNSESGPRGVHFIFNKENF

Tested on in one experiment: not listed separately
Put plainly: S6 kinase pathway phospho-S6 level changes – cell-based, A549, cytoblot, luminescence, serum-stimulated, primary screen (AID 1158).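 Note: serum-stimulated A549 lung adenocarcinoma cells; signal is phosphorylated S6 detected by cytoblot immunostaining with HRP secondary.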 Particulars: 5 h, higher = more signal.
The molecule `C#CCCCON=C1C[C@@H](O)[C@@H](O)[C@@H]2[C@@H]3C(=O)N([C@@H](C)c4ccccc4)C(=O)[C@@H]3CC[C@@H]12` yielded a z-score of -0.507. Consider `O=C1[C@H]2[C@H]3[C@H](O)[C@H](O)CC(=NOC[C@@H](O)COCc4ccco4)[C@@H]3CC[C@H]2C(=O)N1C1CCCCC1`, for which the z-score was -0.9. Regarding `C[C@]12CCC3c4ccc(OCC5CO5)cc4CCC3C1CC[C@@H]2O` (stereo partly drawn), the z-score worked out at 0.25.

On to `CCOC(=O)CCN1C(=O)[C@H]2[C@H]3[C@H](O)[C@H](O)CC(=NO[C@@H]4O[C@H](CO)[C@@H](O)[C@H](O)[C@H]4O)[C@H]3CC[C@H]2C1=O`, for which the z-score turned out to be 0.199. Still for that read-out and setting: the result for `C=CCOCC1CN2[C@@H](CC[C@@H](C)[C@@H]2c2ccc(Br)cc2)C(=O)O1` (stereo partly drawn) reads -0.665; that for `CO[C@H]1COC(=O)[C@H](C)COC(=O)[C@@H](OCc2ccccc2)C=C[C@@H]1C`, 0.893; that for `CC(C)=NOC(C)CN1CCCc2nc(C)c(C)cc21` (stereo not drawn), -0.558.

A further experiment has as its target NADPH oxidase 2 (Homo sapiens) (UniProt P04839). Put plainly: compounds shifting NOX2 Amplex Red fluorescence – cell-based, HEK293-NOX2, PMA-stimulated, NOX inhibitor project, primary screen (AID 1159). Note: test concentration not given here. Particulars: 45 min, higher = more signal, called active from +8 up or from −8 down.
Turning to `COC(=O)CC=C[C@@H](C)[C@@H](C=NOC(C)CN1CCCCc2nc(C)c(C)cc21)OC` (stereo partly drawn), the z-score was -2.01 (inactive). With `CCOC(=O)[C@H](CC(C)C)NC(=O)CCC1CC(OC(=O)NCc2ccc3c(c2)OCO3)CC2(CCCC(COC(=O)NCCc3ccc(Cl)cc3)O2)O1` (stereo partly drawn), the z-score was 0.747 (inactive). On the same count and under the same terms, to `CC(CCN1CCc2nc(-c3ccccc3)c(-c3ccccc3)cc2C1)=NO[C@H](C)c1cn([C@H](CO)Cc2ccccc2)nn1` belongs -4.57 (inactive); to `CC(CCC(=O)OC[C@H]1O[C@H](C#Cc2ccccc2)C=C[C@@H]1Oc1ccc(C)cc1)=NO[C@H](C)c1cn([C@@H]2COC[C@H]2O)nn1`, -2.39 (inactive); to `CC(CCN1CCc2nc(-c3ccccc3)c(-c3ccccc3)cc2C1)=NOC(C)CN1CCCc2nc(C)c(C)cc21` (stereo not drawn), -5.56 (inactive). In the case of `CCC1=NOC(CCC2CC(OC(=O)NCc3cccc4c3OCO4)CC3(CCCC(COC(=O)NCCc4ccc(Cl)cc4)O3)O2)C1` (stereo not drawn), the z-score is 1.28 (inactive). Same read-out and setting: to `CCOC(=O)CCN1C(=O)[C@H]2[C@@H]3C(=CC[C@H]2C1=O)C(=O)[C@H]1O[C@H]1[C@H]3O` belongs 0.955 (inactive). Turning to `CON=C(C)CCC(=O)OC[C@H]1O[C@H](C#Cc2ccccc2)C=C[C@@H]1Oc1ccc(C)cc1`, the z-score was -2.16 (inactive). On the same count and under the same terms, to `Cc1cc2c(nc1C)CCCCN2CC(O)CN1CCCc2nc(-c3ccc(Br)cc3)ccc21` (stereo not drawn) belongs 1.88 (inactive); to `COC(=O)[C@H](C)NC(=O)CCC1CC(OC(=O)NCc2cccc3ccccc23)CC2(CCCC(COC(=O)NCCc3ccccc3OC)O2)O1` (stereo partly drawn), -0.49 (inactive); to `CC#CCOCCC=C1c2ccccc2[C@@H](OC)[C@@H]1C`, 0.114 (inactive).

On to `CCO[C@H](c1cc(OC)cc([N+](=O)[O-])c1OC)[C@H](C)[C@@H](OC)[C@H](C)C=CCC(=O)OC`, for which the z-score is -1.73 (inactive). As to `O=C1[C@H]2[C@H]3[C@H](O)[C@H](O)CC(=NOC[C@@H](O)COCc4ccco4)[C@@H]3CC[C@H]2C(=O)N1c1cccc(Oc2ccccc2)c1`, the z-score is 2.2 (inactive).

`COC(=O)[C@@H]1CC[C@H](C)[C@@H](c2ccc(Br)cc2)N1C[C@@H](O)CN=[N+]=[N-]`: the z-score was 0.0777 (inactive). Consider `CCOC(=O)[C@H](Cc1ccccc1)NC(=O)CCC1CC(OC(=O)NCc2cccc3ccccc23)CC2(CCCC(COC(=O)NCC3CCCCC3)O2)O1` (stereo partly drawn), for which the z-score was 0.746 (inactive). Same read-out and setting: the result for `C#CCCCON=C1[C@H]2CCn3c(=O)n([C@@H](CC)c4ccccc4)c(=O)n3[C@H]2[C@H](O)[C@@H]2O[C@H]12` reads 1.29 (inactive); that for `C[C@@H]1C=CCC(=O)OC[C@H](C)C(=O)N[C@@H](Cc2ccccc2)C(=O)OC1`, -0.348 (inactive); that for `Cc1ccc2[nH]c3nc(CCCn4ccnc4-c4ccccc4)nnc3c2c1`, -0.137 (inactive). Turning to `CC(CCN1CCc2nc(-c3ccccc3)c(-c3ccccc3)cc2C1)=NO[C@@H](C)c1cc(-c2c(C)cc(C)cc2C)no1`, the z-score was -0.861 (inactive). `O=C1[C@H]2CCn3c(=O)n(Cc4cc5c(cc4Cl)OCO5)c(=O)n3[C@H]2[C@H](O)[C@@H]2O[C@H]12`: the z-score is -0.664 (inactive).

As for `CCCNC(=O)OC[C@H]1O[C@H](CCON=C[C@@H](NS(=O)(=O)c2ccc(C)cc2)[C@H](C)C=CCC(=O)OC)C=C[C@@H]1Oc1ccc(OC)cc1`, the z-score is 0.173 (inactive). Regarding `CCN1C(=O)[C@H]2[C@H]3[C@H](O)[C@H](O)CC(=NOCC[C@@H]4C=C[C@H](OC(C)=O)[C@@H](COC(C)=O)O4)[C@@H]3CC[C@H]2C1=O`, the z-score is 0.0899 (inactive). Take `COc1ccc(O[C@H]2C=C[C@@H](c3ccccc3)O[C@@H]2COC(=O)CCC(C)=NOC[C@@H](O)COCc2ccco2)cc1`: the z-score was -3.53 (inactive). Still for that read-out and setting: the result for `CC(C)[C@@H](OCc1ccccc1)[C@H](C)C=NOC[C@@H](O)[C@H]1O[C@@H]2OC(C)(C)O[C@@H]2[C@H]1O` reads 1.09 (inactive); that for `O=C1C2=CC[C@H]3C(=O)N(Cc4ccccc4)C(=O)[C@H]3[C@H]2[C@H](O)[C@@H]2O[C@H]12`, -1.41 (inactive); that for `COC(=O)[C@H](C)NC(=O)CCC1CC(OC(=O)NCc2ccc3c(c2)OCO3)CC2(CCCC(COC(=O)NCc3ccccc3)O2)O1` (stereo partly drawn), 0.154 (inactive). With `CC(C)CON=C1C[C@@H](O)[C@@H](O)[C@@H]2[C@@H]3C(=O)N(Cc4ccccc4)C(=O)[C@@H]3CC[C@H]12`, the z-score was 1.48 (inactive). For `O=C1[C@H]2[C@H]3[C@H](O)[C@H](O)CC(=NO[C@@H]4O[C@H](CO)[C@@H](O)[C@H](O)[C@H]4O)[C@H]3CC[C@H]2C(=O)N1c1ccc(F)cc1F`, the z-score is -0.307 (inactive). As for `CC(=O)OC[C@H]1O[C@@H](ON=C2[C@H]3CCn4c(=O)n(-c5ccccc5)c(=O)n4[C@H]3[C@H](O)[C@@H]3O[C@H]23)[C@H](OC(C)=O)[C@@H](OC(C)=O)[C@@H]1OC(C)=O`, the z-score is -0.186 (inactive).

Consider `C#CCCCON=C1C[C@@H](O)[C@@H](O)[C@@H]2[C@@H]3C(=O)N([C@@H](C)c4ccccc4)C(=O)[C@@H]3CC[C@@H]12`, for which the z-score is 0.362 (inactive). Still for that read-out and setting: to `O=C1[C@H]2[C@H]3[C@H](O)[C@H](O)CC(=NOC[C@@H](O)COCc4ccco4)[C@@H]3CC[C@H]2C(=O)N1C1CCCCC1` belongs -0.0721 (inactive). Regarding `C[C@]12CCC3c4ccc(OCC5CO5)cc4CCC3C1CC[C@@H]2O` (stereo partly drawn), the z-score is 1.44 (inactive). Still for that read-out and setting: the result for `CCOC(=O)CCN1C(=O)[C@H]2[C@H]3[C@H](O)[C@H](O)CC(=NO[C@@H]4O[C@H](CO)[C@@H](O)[C@H](O)[C@H]4O)[C@H]3CC[C@H]2C1=O` reads 0.444 (inactive); that for `C=CCOCC1CN2[C@@H](CC[C@@H](C)[C@@H]2c2ccc(Br)cc2)C(=O)O1` (stereo partly drawn), 0.286 (inactive). In the case of `CO[C@H]1COC(=O)[C@H](C)COC(=O)[C@@H](OCc2ccccc2)C=C[C@@H]1C`, the z-score was -0.596 (inactive). As for `CC(C)=NOC(C)CN1CCCc2nc(C)c(C)cc21` (stereo not drawn), the z-score was -0.369 (inactive).
